Source: the supplement of paper PMC3842684

Columns and labels:
[1] = system: P. falciparum NF54-pfs16-GFP early (I-III) stage gametocytes; experiment: relative % inhibition of viable gametocyte number; higher = more gametocytocidal; details: stage: early (I-III) gametocyte, incubation 72 h
Summary of the method: (§1)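 Early-stage (I/IIa, day 2) or late-stage (day 8) NF54 pfs16-GFP gametocytes were isolated by magnet and plated in 384-well poly-D-lysine imaging plates at 10% parasitaemia and 0.1% haematocrit, with compound in duplicate at 5 or 0.5 µM. After 72 h at 37°C under 5% CO2 and 5% O2, MitoTracker Red was added overnight. Confocal imaging scored elongated GFP objects whose MitoTracker signal passed a cut-off as viable gametocytes. Relative inhibition was normalised against vehicle and positive-control wells on the same plate.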

[2] = system: P. falciparum NF54-pfs16-GFP late (IV-V) stage gametocytes; experiment: as above; details: stage: late (IV-V) gametocyte, incubation 72 h
Summary of the method: as §1

| SMILES | relative % inhibition ([1]; 0.5 µM) [%] | relative % inhibition ([1]; 5 µM) [%] | relative % inhibition ([2]; 0.5 µM) [%] | relative % inhibition ([2]; 5 µM) [%] |
| --- | --- | --- | --- | --- |
| N=c1n(CCN2CCCCC2)c2ccccc2n1CC(O)c1cccc(Br)c1 (stereo unspecified) | 6.75 | 94.5 | 25.5 | 55.6 |
| COc1cccc(Cn2c(Oc3ccccc3)nc3c2c(=O)n(C)c(=O)n3C)c1 | 1.22 | -14 | 6.35 | 9.52 |
| Cc1cc(N(C)C)nc(Nc2ccc(NC(=O)Nc3ccccc3)cc2)n1 | 24.5 | 8.02 | 24 | 1.55 |
| CCN(CC)CCNc1ncnc2c1[nH]c1ccc(Br)cc12 | -15.3 | 61.4 | 12.4 | 27.1 |
| COc1ccc(Br)cc1C1Nc2ccc3ccccc3c2C2=C1C(=O)CC(c1ccccc1)C2 (stereo unspecified) | 27.7 | 70.3 | 2.99 | 16.2 |
| COc1ccccc1CNC(=O)CCn1c(=O)[nH]c2ccccc2c1=O | 27.4 | 28.5 | -5.22 | 2.14 |
| c1ccc(CNc2nc(Nc3ccccc3)nc3ccccc23)cc1 | 65.9 | 97 | 57.9 | 86.1 |
| COc1cccc(NC(=O)[C@H](C(C)C)n2c(=O)[nH]c3ccccc3c2=O)c1 | 70.7 | 97.8 | 35 | 59.9 |
| CN1CCN(c2ccc(Nc3c4ccccc4nc4ccccc34)cc2)CC1 | 100 | 101 | 91.3 | 104 |
| CCOc1ccc(C2N(C)c3ccccc3N2C)cc1 | 5 | 15.9 | -6.22 | -12.5 |
| CCOC(=O)C1=CN(C)C=C(C(=O)OCC)C1c1cc(Br)c(OCC)c(OC)c1 | 38.1 | 89.7 | 16.5 | 37.9 |
| O=C(Nc1nc(-c2ccccn2)cs1)c1ccccc1Br | 10.8 | 93.2 | -7.93 | 68.6 |
| COc1cccc(NC(=O)Cn2c(C)c(C#N)c3ccccc32)c1 | 17 | 45.2 | -4.97 | 29.8 |
| CCOc1ccc(CCNC(=O)c2cccs2)cc1OCC | -1.74 | 30.1 | -6.65 | 16.1 |
| Cc1cccc(Nc2nc(N)c3ccccc3n2)c1 | -18.5 | -18.1 | -5.43 | 5.81 |
| CCCN(CCC)CC(O)COc1ccccc1C(=O)Nc1ccccc1 (stereo unspecified) | 22.5 | 101 | 34.9 | 65.1 |
| O=C(NCc1ccco1)C1CCN(S(=O)(=O)c2ccc(Br)cc2)CC1 | -6.48 | -2.56 | 29 | 51.5 |

| SMILES | relative % inhibition ([1]; 0.5 µM) [%] | relative % inhibition ([1]; 5 µM) [%] | relative % inhibition ([2]; 0.5 µM) [%] | relative % inhibition ([2]; 5 µM) [%] |
| --- | --- | --- | --- | --- |
| CCN1CCN(Cc2ccc(NC(=O)c3cc4ccc5cccnc5c4[nH]3)cc2)CC1 | 21.1 | 59.1 | -6.9 | 3.45 |
| CN(C)c1ccc(N=Cc2ccc(N3CCOCC3)cc2)cc1 | 2.5 | 48.6 | 22.1 | 62 |
| COc1cc(-c2nc(-c3ccc(Sc4ccccc4)cc3)c(-c3ccccc3)[nH]2)cc(OC)c1O | 27 | 86.1 | 3.44 | -21 |
| CC(C)(C)CC(C)(C)NCC(O)COc1ccc(Cl)cc1Cl (stereo unspecified) | 34.8 | 92.4 | 90.2 | 114 |
| COc1ccc(-c2cc3c(nn2)-c2ccccc2C3=O)cc1 | -10.8 | 81.1 | 87.4 | 96.1 |
| Cc1ccc(-c2nc3ccccc3o2)cc1NCc1cc(Cc2ccccc2)ccc1O | 9.8 | 95.1 | 13.4 | 48.6 |
| Cc1cc(Nc2ccc3ccccc3c2)n2ncnc2n1 | -10.4 | 3.61 | 1.55 | 8.91 |
| COc1ccc(Nc2nc(NCc3ccccc3)c3ccccc3n2)cc1 | 84.8 | 98.1 | 81.6 | 107 |
| Cc1cc(=O)oc2c1ccc1oc(C(=O)c3ccccc3)c(C)c12 | 8.22 | 5.4 | 17.2 | -4.53 |
| CCOc1cc2c(cc1OCC)C(c1cc(C)c(O)c(C)c1)NCC2 (stereo unspecified) | 18.2 | 102 | 24.3 | 34.7 |
| CCOc1cc(Br)c(C(C)NC(=O)c2cccc(OC)c2)cc1OCC (stereo unspecified) | 9.37 | 46.2 | 11.2 | 42.6 |
| Cc1sc2ncnc(Sc3nc4ccccc4[nH]3)c2c1C | 89.7 | 91.1 | 30.6 | 94.5 |
| CCCCCn1c(=N)n(CC(O)COc2cccc(C)c2)c2ccccc21 (stereo unspecified) | 37.7 | 74.5 | -3.63 | 56 |
| COc1ccc(-c2cc3c(SCC(=O)Nc4cc(C(F)(F)F)ccc4Cl)nccn3n2)cc1 | 14.5 | -14.1 | -14.3 | 3.88 |
| Cc1cc(N2CCCC2)nc(Nc2ccc(NC(=O)CCc3ccccc3)cc2)n1 | 53.7 | 89.6 | 6.75 | 21 |
| CN1CCN(c2nc(Nc3ccc(O)cc3)nc3ccccc23)CC1 | -17.7 | -9.15 | -10.7 | -15.5 |
| CCOC(=O)c1cnc2ccc(CC)cc2c1O | -8.43 | 42.6 | 73.6 | 79.8 |
